SMILES strings stand for the structures. Inconclusive results are not listed. Active and inactive are the calls of the source. The calls were made as follows: active = hit-call score of the fitted dose curve at least 0.9, where 1 is the maximum; inconclusive = response in the unintended direction; inactive = score below 0.9.

Sequence of human MAP Kinase-Activated Protein Kinase 5 (MAPKAPK5), MAPKAPK5 (gene 8550) (Q8IW41 whole entry, looked up): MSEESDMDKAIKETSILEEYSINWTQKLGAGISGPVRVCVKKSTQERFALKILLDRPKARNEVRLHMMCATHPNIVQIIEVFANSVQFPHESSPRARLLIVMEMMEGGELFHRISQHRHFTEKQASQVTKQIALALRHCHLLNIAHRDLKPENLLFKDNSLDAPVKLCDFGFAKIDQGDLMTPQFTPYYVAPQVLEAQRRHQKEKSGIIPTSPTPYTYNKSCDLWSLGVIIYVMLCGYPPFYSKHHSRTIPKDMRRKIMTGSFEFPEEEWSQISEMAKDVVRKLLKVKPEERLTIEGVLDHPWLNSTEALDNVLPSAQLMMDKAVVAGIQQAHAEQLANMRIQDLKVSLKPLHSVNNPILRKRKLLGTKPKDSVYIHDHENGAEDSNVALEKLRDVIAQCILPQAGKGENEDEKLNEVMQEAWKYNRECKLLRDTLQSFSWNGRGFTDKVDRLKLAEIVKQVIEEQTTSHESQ

This experiment deals with human MAP Kinase-Activated Protein Kinase 5 (MAPKAPK5), MAPKAPK5 (gene 8550) (UniProt Q8IW41). In words: NVS_ENZ_hMAPKAPK5: NovaScreen (NVS) Enzymatic Assay for human MAP Kinase-Activated Protein Kinase 5 (MAPKAPK5). As for the experimental part:
NVS_ENZ_hMAPKAPK5 is a biochemical, single-readout assay that uses extracted gene-proteins in a cell-free assay. Measurements were taken 1 hour after chemical dosing in a 384-well plate.NVS_ENZ_hMAPKAPK5 is one of one assay component(s) measured or calculated from the NVS_ENZ_hMAPKAPK5 assay. It is designed to make measurements of enzyme activity, a form of enzyme reporter, as detected with fluorescence intensity signals by Fluorescence and electrophoretic mobility shift technology.Data from the assay component NVS_ENZ_hMAPKAPK5 was analyzed into 1 assay endpoint. This assay endpoint, NVS_ENZ_hMAPKAPK5, was analyzed in the positive analysis fitting direction relative to DMSO as the negative control and baseline of activity. Using a type of enzyme reporter, loss-of-signal activity can be used to understand changes in the enzymatic activity as they relate to the gene MAPKAPK5. Furthermore, this assay endpoint can be referred to as a primary readout, because this assay […]. To generalize the intended target to other relatable targets, this assay endpoint is annotated to the kinase intended target family, where the subfamily is serine/threonine kinase.
Binding assays used specific radioligands (tritiated, iodinated) with non-radioactive competitive displacement ligands in agonist or antagonist protocols (as indicated) and various reference compounds and inhibitors to titrate specific binding to receptors and transporters. Most enzyme assays (CYPs, kinases, phosphatases, proteases, HDACs) used recombinant protein and specific substrates (fluorescence mostly, some colorimetric and radioactive) and inhibitors, followed by a biochemical separation of substrate and product. All assays for the biochemical HTS were initially run in duplicate at a single concentration (10 uM for CYP450 assays and 25 uM for all others). Assay-chemical combinations meeting a pre-defined threshold (e.g., 30% inhibition and other criteria defined below) were then run in singleton concentration-response format with maximum concentration of 20 uM for CYPs and 50 uM for all others. Each assay was run with positive and negative controls, and concurrent controls on every plate. The follow-up (secondary) screen tested active chemical-pairs in concentration series, as well as a few additional assays not tested in the primary screen, some selected negative inactives, and several cases re-run in the concentration series for confirmatory purposes.
In the case of `C=C(C)CN(CC)c1c([N+](=O)[O-])cc(C(F)(F)F)cc1[N+](=O)[O-]`, the outcome was inactive.
Same read-out and setting: under `CNC(=S)S` stands “inactive”.
Take `CN(C)[C@@H]1C(=O)C(C(N)=O)=C(O)[C@@]2(O)C(=O)C3=C(O)c4c(O)cccc4[C@@](C)(O)[C@H]3[C@H](O)[C@@H]12`: the AC50 (in general, the concentration at which the activity in the assay is half-maximal) is 24.2 µM (active).
As for `O=C(O)C(F)(F)C(F)(F)C(F)(F)C(F)(F)C(F)(F)C(F)(F)C(F)(F)F`, the compound was classed as inactive.
For the compound `S=C1NCCN1`, the compound was classed as inactive.
`CCCC(=NOCC)C1=C(O)CC(CC(C)SCC)CC1=O` (stereo not drawn): the call was inactive.
Take `O=S(=O)(O)C(F)(F)C(F)(F)C(F)(F)C(F)(F)C(F)(F)C(F)(F)C(F)(F)C(F)(F)F`: the AC50 is 44.1 µM (active).
For `N#Cc1c(Cl)c(Cl)c(Cl)c(C#N)c1Cl`, the compound was called inactive.

Source of the values: PubChem BioAssay AID2283176 (EPA ToxCast).
